Bioassay records (PubChem)
Shiga toxin inh = Shiga toxin inhibition; Vero cells, Shiga toxin protein synthesis inhibition reporter; inhibition, % at 38.7 µM; actives 9.2% (n = 290,000); AID 2315; in the data active means inhibition mostly above about 28%, no sharp cut-off; inactive means mostly below about 43%
Cycloheximide cs = affects cycloheximide protein synthesis inhibition readout, counter-screen | max response, % | cell reporter, cycloheximide protein synthesis inhibition counterscreen | actives 12% (n = 300,000); in the data active means max response mostly above about 13%, no sharp cut-off; inactive means mostly below about 14%; further: read at 38.3 µM for the half of the compounds with a filed dose
Pf growth 96h = inhibits malaria parasite growth, 96 h. Potency, µM (series often up to 28.7 µM), usual class: inhibitors. P. falciparum luciferase reporter growth, 96 h. actives 6.9% (n = 320,000)
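P. falciparum expressing integrated firefly luciferase, in erythrocytes at 2% hematocrit, 0.05% parasitemia, incubated with compounds 96 h at 37 C, 5% CO2. Growth inhibition read as loss of luminescence; two-generation exposure targets delayed-death apicoplast inhibitors.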
LmPK inh = inhibitors of Leishmania mexicana pyruvate kinase | purified LmPK, Kinase-Glo ATP luminescence, 1 h | Potency, µM (doses to about 57.5 µM), most hits filed as inhibitors | actives 0.37% (n = 290,000)
Target sequence (Q27686 whole entry, looked up): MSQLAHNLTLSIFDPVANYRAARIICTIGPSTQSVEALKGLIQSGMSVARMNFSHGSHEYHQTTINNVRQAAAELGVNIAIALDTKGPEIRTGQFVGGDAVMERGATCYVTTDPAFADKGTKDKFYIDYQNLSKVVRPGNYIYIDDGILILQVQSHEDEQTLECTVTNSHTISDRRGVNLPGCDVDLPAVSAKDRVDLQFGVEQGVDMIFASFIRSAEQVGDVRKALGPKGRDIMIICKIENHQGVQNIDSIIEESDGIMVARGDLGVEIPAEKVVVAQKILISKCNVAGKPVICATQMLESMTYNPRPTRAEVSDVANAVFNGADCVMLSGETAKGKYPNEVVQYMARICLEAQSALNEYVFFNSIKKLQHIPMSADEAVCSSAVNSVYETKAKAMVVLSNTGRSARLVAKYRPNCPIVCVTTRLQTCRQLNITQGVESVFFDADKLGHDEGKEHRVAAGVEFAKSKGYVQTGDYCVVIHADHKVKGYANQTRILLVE
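Screened at intermediate enzyme activity to detect both inhibitors and activators: LmPK at 0.1 nM, with a 0.5 nM enzyme column as activation reference. PEP 0.5 mM, ADP 0.1 mM; ATP detected by luminescence after 1 h.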
Pf growth 48h = P. falciparum growth inhibition at 48 hours (one generation); actives 5.9% (n = 310,000); P. falciparum luciferase growth in erythrocytes, 48 h; Potency, µM (top dose mostly 28.7 µM), usual class: inhibitors; AID 504832
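Growth was read as firefly luciferase luminescence after a 48 h, 37 C, 5% CO2 exposure of compounds to reporter-bearing P. falciparum cultures (0.1% parasitemia, 2% hematocrit final) in Albumax-supplemented RPMI 1640.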
A number is an active result. In the library only some 22% were active in any assay of this set; here they are far more common. Unless noted, the call rests on the fitted dose curve; in most records, active means well fitted inhibition curve with a large enough effect; inconclusive means small, poorly fitted or top-dose-only effect, or another doubt; inactive means no such curve, though single readings can be large or run the other way.

Results for CCOCCCNC(=O)c1[nH]c(C)c(C(C)=O)c1C ?
Shiga toxin inh: inactive; Cycloheximide cs: inactive; Pf growth 96h: inactive; LmPK inh: inactive; Pf growth 48h: inactive

Results for CCN1CCN(Cc2ccc(C(=O)Nc3ccc(C)c(NCc4cnc(NC(=O)OC)cn4)c3)cc2C(F)(F)F)CC1 ?
Shiga toxin inh: inactive; Cycloheximide cs: inactive; Pf growth 96h: 0.37µM; LmPK inh: inactive; Pf growth 48h: inconclusive

Results for CCCCN(C)C(=O)C1CCCN(S(=O)(=O)c2ccc3c(c2)CC(C)N3C(=O)C2CC2)C1 (configuration not stated) ?
Shiga toxin inh: inactive; Cycloheximide cs: inactive; Pf growth 96h: 13.1µM; LmPK inh: inactive; Pf growth 48h: inconclusive

How did O=C(OCc1cccc2ccccc12)c1ccc2c(=O)[nH]c(CN3CCOCC3)nc2c1 do in these assays?
Shiga toxin inh: inactive; Cycloheximide cs: inactive; Pf growth 96h: inconclusive; LmPK inh: inactive; Pf growth 48h: inactive

What do the screens show for `CC(C)(C)c1ccc(/C=C/C(=O)NC2=NCCS2)cc1`?
Shiga toxin inh: active; Cycloheximide cs: 54; Pf growth 96h: inactive; LmPK inh: inactive; Pf growth 48h: inactive

What do the screens show for `COC(=O)c1ccccc1S(=O)(=O)NNC(=O)Nc1ccccc1`?
Shiga toxin inh: inactive; Cycloheximide cs: inactive; Pf growth 96h: inactive; LmPK inh: inactive; Pf growth 48h: inactive

What do the screens show for `CN(C)NC(=O)c1ccc([N+](=O)[O-])s1`?
Shiga toxin inh: inactive; Cycloheximide cs: inactive; Pf growth 96h: 12µM; LmPK inh: inactive; Pf growth 48h: 10µM

Results for O=C(COC(=O)c1ccc(Cl)nc1)c1ccc2c(c1)OCCO2 ?
Shiga toxin inh: 100; Cycloheximide cs: 44; Pf growth 96h: inactive; LmPK inh: inactive; Pf growth 48h: inactive

What do the screens show for `C/C(CC(=O)Nc1ccc(N(C)C)cc1)=N\NC(=O)Cc1csc(N)n1`?
Shiga toxin inh: 48; Cycloheximide cs: 19; Pf growth 96h: inactive; LmPK inh: inactive; Pf growth 48h: inconclusive

Results for CCOC(=O)C1(Cc2ccccc2)CCN(Cc2ccc3c(c2)OCCO3)CC1 ?
Shiga toxin inh: inactive; Cycloheximide cs: inactive; Pf growth 96h: inconclusive; LmPK inh: inactive; Pf growth 48h: inconclusive

Results for CCN1C(=O)[C@H]2[C@@H](c3ccc(C)cc3)N3C(=O)N(c4ccc(C)cc4)C(=O)[C@@]3(Cc3ccc(Cl)cc3)[C@H]2C1=O ?
Shiga toxin inh: inactive; Cycloheximide cs: inactive; Pf growth 96h: inconclusive; LmPK inh: inactive; Pf growth 48h: inconclusive

What do the screens show for `O=C(NCc1cccc(F)c1)C1CCC(=O)N(CCc2cccc(F)c2)C1` (configuration not stated)?
Shiga toxin inh: inactive; Cycloheximide cs: 19.9; Pf growth 96h: inactive; LmPK inh: inactive; Pf growth 48h: inactive

How did O=C(NC(=S)NNC(=O)c1ccccc1O)c1cccnc1 do in these assays?
Shiga toxin inh: 51; Cycloheximide cs: inactive; Pf growth 96h: inactive; LmPK inh: inactive; Pf growth 48h: inactive

What do the screens show for `O=C(Nc1ccc(Cl)c(S(=O)(=O)N2CCCCC2)c1)C1=COCCO1`?
Pf growth 96h: inconclusive; Pf growth 48h: inactive

Results for CC1CCCN(C2=C(NS(=O)(=O)c3ccc(Br)cc3)C(=O)c3ccccc3C2=O)C1 (configuration not stated) ?
Shiga toxin inh: inactive; Cycloheximide cs: inactive; Pf growth 96h: inactive; LmPK inh: inactive; Pf growth 48h: inconclusive

What do the screens show for `COc1cc(/C=C(\C#N)c2nc3ccccc3o2)ccc1O`?
Shiga toxin inh: inactive; Cycloheximide cs: 24; Pf growth 96h: inactive; LmPK inh: inactive; Pf growth 48h: inactive

Results for C(=N\N1CCOCC1)/c1cn(-c2ccccc2)nc1-c1ccccc1 ?
Shiga toxin inh: inactive; Cycloheximide cs: 22; Pf growth 96h: inactive; LmPK inh: inactive; Pf growth 48h: inactive

What do the screens show for `Cc1ccc(S(=O)(=O)Nc2cc(Br)cc3cccnc23)cc1`?
Shiga toxin inh: inactive; Cycloheximide cs: inactive

What do the screens show for `COc1ccc(-n2c(SCC(=O)N3CCOCC3)nc(O)cc2=O)cc1`?
Shiga toxin inh: inactive; Cycloheximide cs: inactive; Pf growth 96h: 5.86µM; LmPK inh: inactive; Pf growth 48h: inactive

What do the screens show for `O=C(N/N=C/c1cccc([N+](=O)[O-])c1)c1cc2ccccc2o1`?
Shiga toxin inh: inactive; Cycloheximide cs: inactive; Pf growth 96h: inconclusive; LmPK inh: inactive; Pf growth 48h: inactive

What do the screens show for `O=C(CC(=O)NCc1ccc(Cl)cc1)NCc1ccccc1`?
Shiga toxin inh: inactive; Cycloheximide cs: inactive; Pf growth 96h: inactive; LmPK inh: inactive; Pf growth 48h: inactive

What do the screens show for `O=C(OCc1cn(-c2ccc(Cl)cc2)nn1)c1ccccc1`?
Shiga toxin inh: inactive; Cycloheximide cs: inactive; Pf growth 96h: inactive; LmPK inh: inactive; Pf growth 48h: inactive

How did COc1ccc(Cc2nc3ccc(C(=O)NCCCSC)cc3o2)cc1OC do in these assays?
Shiga toxin inh: 39.4; Cycloheximide cs: 45.1; Pf growth 96h: 2.94µM; LmPK inh: inactive; Pf growth 48h: inactive

How did CCOC(=O)c1c(C)[nH]c(C)c1C(=O)COC(=O)CNC(=O)C1CCCCC1 do in these assays?
Shiga toxin inh: inactive; Cycloheximide cs: inactive; Pf growth 96h: inactive; LmPK inh: inactive; Pf growth 48h: inactive

Results for Cc1cc(-c2nnc(CCC(=O)N(C)Cc3ccsc3)o2)no1 ?
Shiga toxin inh: inactive; Cycloheximide cs: 21; Pf growth 96h: inactive; LmPK inh: inactive; Pf growth 48h: inactive

What do the screens show for `Cc1cc(NC(=O)C2CCCC2)n(-c2nc3ccccc3[nH]2)n1`?
Shiga toxin inh: inactive; Cycloheximide cs: inactive; Pf growth 96h: 10µM; LmPK inh: inactive; Pf growth 48h: 8.3µM

How did CCn1ccnc1CN(C)C(=O)c1cc(COc2ccccc2SC)on1 do in these assays?
Shiga toxin inh: 95.6; Cycloheximide cs: 53.4; Pf growth 96h: inconclusive; LmPK inh: inactive; Pf growth 48h: inactive

What do the screens show for `Cc1ccc(-c2nc3ccccc3n2C)o1`?
Shiga toxin inh: 73.9; Cycloheximide cs: 57.4; Pf growth 96h: inactive; LmPK inh: 14.1µM

What do the screens show for `Cc1cc(C)cc(N(CC(=O)NCc2ccco2)S(=O)(=O)c2ccccc2)c1`?
Shiga toxin inh: 48; Cycloheximide cs: inactive; Pf growth 96h: inactive; LmPK inh: inactive; Pf growth 48h: inconclusive

Results for Cc1conc1NC(c1cccs1)c1ccc2cccnc2c1O (configuration not stated) ?
Shiga toxin inh: inactive; Cycloheximide cs: inactive; Pf growth 96h: 6.6µM; LmPK inh: inactive; Pf growth 48h: 1.9µM

What do the screens show for `COc1cccc2sc(Nc3nc(-c4cc5ccccc5oc4=O)cs3)nc12`?
Shiga toxin inh: inactive; Cycloheximide cs: inactive; Pf growth 96h: inactive; LmPK inh: inactive; Pf growth 48h: inconclusive

Results for COc1cccc(C(=O)Nc2cccc(C(C)=O)c2)c1 ?
Shiga toxin inh: 18.3; Cycloheximide cs: 87.3; Pf growth 96h: inactive; LmPK inh: inconclusive; Pf growth 48h: inactive

How did CC(c1ccc(F)cc1)n1cc(C(=O)NCCN(C)C)nn1 (configuration not stated) do in these assays?
Shiga toxin inh: inactive; Cycloheximide cs: inactive; Pf growth 96h: inactive; LmPK inh: inactive; Pf growth 48h: inactive

What do the screens show for `COc1ccc(N(C)S(=O)(=O)c2cccc(C(=O)OC(C)C(=O)NC3CCCCC3C)c2)cc1` (configuration not stated)?
Pf growth 96h: inactive; Pf growth 48h: 12µM

How did c1ccc(CNC2=NCCCC2)cc1 do in these assays?
Shiga toxin inh: inactive; Cycloheximide cs: inactive; Pf growth 96h: inactive; LmPK inh: inactive; Pf growth 48h: inactive
